Measured values taken from PubChem BioAssay (NCI).
The panel holds about 83,000 compounds, 20% with a hit somewhere; the sample as a whole holds those more often.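 Testing used 96-well plates and a 48-hour single-concentration exposure. Example: -40 means 40% of the starting cells died.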 Values without a mark were called inactive. The source made the active and inactive calls. How the source made its calls: active means growth percent below 10; inactive means the rest.

Legend:
Experiment in all cases: NCI-60 one-dose screen, 48 h (100 = growth as untreated, 0 = no growth, -100 = all killed)
Conditions in all cases: 10 µM unless noted
[1] = test system: NCI-H226 lung
[2] = test system: NCI-H322M lung
[3] = test system: HOP-62 NSCLC
[4] = test system: NCI-H460 lung
[5] = test system: HOP-92 NSCLC
[6] = test system: NCI-H522 lung
[7] = test system: A549/ATCC NSCLC
[8] = test system: 786-0 renal
[9] = test system: COLO 205 colon

| Compound | growth [1] | growth [2] | growth [3] | growth [4] | growth [5] | growth [6] | growth [7] | growth [8] | growth [9] |
| --- | --- | --- | --- | --- | --- | --- | --- | --- | --- |
| Cc1cc(Nc2ccc(C(=O)N3CCCC3)cc2)nc(NCCCNc2ccnc3cc(Cl)ccc23)n1 | 105% | 85.8% | 81.2% | 59.4% | 90.5% | 65.6% | 104% | 87.9% | 76.5% |
| O=C(c1c[nH]c2ccccc12)c1n[nH]c(=S)n1-c1cccc(Br)c1 | 83.1% | 77.7% | 81.7% | 75% | 84.2% | 80% | 86.5% | 103% | 99% |
| Cc1ccc(/C=C/C(=O)c2ccc(-n3cc(CN4CCN(c5cc6c(cc5F)c(=O)c(C(=O)O)cn6C5CC5)CC4)nn3)cc2)cc1 | 84.6% | 94.3% | 81.3% | 89.7% | 76.2% | 88.6% | 93.5% | 64.9% | 101% |
| CCn1c(-c2cc3c([nH]c4ccccc43)c(-c3cccc(O)c3)n2)n[nH]c1=S | 75.9% | 73.2% | 18.3% | 47.1% | 12.7% | -10.6% (active) | 38% | 13.5% | 92.5% |
| CCCCCCCC/C=C\CCCCCCCCOc1ccc(CC(=O)NCC[N+]2(C)CCOCC2)cc1 | 71.1% | 88.1% | 30.7% | 54.9% | 66.5% | 69.5% | 88.7% | 67.7% | -14.8% (active) |
| CN1CCN(CCCOc2cccc3nc(Nc4ccc(F)c(F)c4)ccc23)CC1 | 56.2% | -13.6% (active) | 5.44% (active) | -26% (active) | 0.0965% (active) | -58.6% (active) | 3.54% (active) | -12.3% (active) | -82.1% (active) |
| O=C(/C=C/c1ccc(Cl)cc1)c1cccc(OCCCOc2cccc(C(=O)/C=C/c3ccc(Cl)cc3)c2)c1 | 104% | 103% | 107% | 102% | 120% | 96.2% | 92.7% | 102% | 113% |
| COc1cc2c(c(OC)c1OC)C(=O)CC(c1cccc(NC(=O)c3ccc(C#N)cc3)c1)O2 (centres undefined) | 68.3% | 91.4% | 73.6% | 85.6% | 67.6% | 46.6% | 77.4% | 91.9% | 90.6% |
| CCN(CC)CCN1C(=O)c2c(c(C)c3c(oc4ccc(O)cc43)c2C)C1=O | 70% | 33.2% | 80.7% | -45.6% (active) | 91.7% | 68.2% | 20.6% | -36.2% (active) | 83.2% |
| O=C(CSc1nnc(-c2cc(-c3ccccc3)nc3ccccc23)n1-c1ccccc1)Nc1ccc(C(=O)/C=C/c2ccc(Cl)cc2)cc1 | 91.4% | 93.1% | 93% | 102% | 82.1% | 71.8% | 84.4% | 96.3% | 99.6% |
| Oc1c(CN2CCC(N3CCCCC3)CC2)cc(Cc2cc(CN3CCC(N4CCCCC4)CC3)c(O)c3ncccc23)c2cccnc12 | 5.18% (active) | 19.7% | 18.6% | 5.8% (active) | 30.5% | -34.7% (active) | 22.9% | 24.4% | -3.12% (active) |
